Sampled rows, rich in hits. Any-hit rate of the full collection: about 19%.
S-ASM inh: human S-ASM enzyme inhibition; Potency, µM (highest dose often 57.5 µM), inactives show top-dose activity change, negative = inhibition, most hits filed as inhibitors; P17405; actives 0.006% (n = 340,000); AID 504937; placental ASM, HMU-PC fluorogenic substrate, 60 min; also: potency is read from the fitted curve at half-maximal effect
Target sequence (P17405 47-631 limits assumed): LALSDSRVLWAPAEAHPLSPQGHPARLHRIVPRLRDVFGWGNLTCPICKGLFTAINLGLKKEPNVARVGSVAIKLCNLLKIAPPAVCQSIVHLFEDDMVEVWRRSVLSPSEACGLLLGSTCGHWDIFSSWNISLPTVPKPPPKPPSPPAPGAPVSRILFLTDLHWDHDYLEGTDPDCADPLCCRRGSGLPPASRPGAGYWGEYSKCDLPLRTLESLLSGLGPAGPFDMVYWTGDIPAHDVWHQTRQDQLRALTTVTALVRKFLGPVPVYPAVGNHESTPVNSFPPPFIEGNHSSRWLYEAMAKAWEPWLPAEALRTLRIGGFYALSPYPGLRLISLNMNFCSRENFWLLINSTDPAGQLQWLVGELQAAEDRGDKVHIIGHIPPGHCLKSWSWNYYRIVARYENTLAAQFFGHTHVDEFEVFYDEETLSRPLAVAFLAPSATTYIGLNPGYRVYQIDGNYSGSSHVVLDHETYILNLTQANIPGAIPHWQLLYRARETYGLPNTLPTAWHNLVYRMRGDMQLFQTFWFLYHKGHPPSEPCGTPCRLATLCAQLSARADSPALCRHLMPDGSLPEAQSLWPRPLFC
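Human placenta-derived ASM enzyme was preincubated with compound for 10 minutes at room temperature, then given fluorogenic substrate HMU-PC0 (9 uM final) for 60 minutes at 37 °C; a pH 10 stop preceded fluorescence reading at Ex 386/Em 447 nm.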
DT40 TDP1 no CPT: qHTS for Inhibitors of human tyrosyl-DNA phosphodiesterase 1 (TDP1): qHTS in cells in absence of CPT; DT40 Tdp1-/- hTDP1 cells, no CPT, ATP luminescence, 48 h; actives 15% (n = 420,000); Potency, µM (top dose mostly 46.2 µM), for inactives: top-dose activity change, negative = growth inhibition, actives largely listed as inhibitors; also: potency is read from the fitted curve at half-maximal effect; % is scaled to controls: 0 for no effect and ±100 for the full control effect; nearly all actives have a fitted effect of over 55% in size
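Chicken DT40 Tdp1-/- cells complemented with human TDP1, screened without camptothecin (DMSO vehicle only), 400 cells/well. Compounds pin-transferred, cells incubated at 37 °C for at least 48 hr. Growth read as ATP-dependent luminescence (CellTiter-Glo, 30 min at RT).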
HepG2 viability: HepG2 cytotoxicity, counter-screen for TGF-b inhibitors; HepG2 CAGA-GFP viability, ATP luminescence, 18 h; Potency, µM (titrated, usually from 46.1 µM), inactives show at the top dose activity change, negative = cytotoxicity, most hits filed as cytotoxic; actives 0.76% (n = 410,000); also: potency is read from the fitted curve at half-maximal effect
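HepG2 CAGA-GFP cells (1000/well, DMEM with 1% FBS) received compound, then TGF-beta at 500 pg/mL final, and were incubated 18 hours at 37 degrees C. Viability was read by CellTiter-Glo luminescence. Media-only wells were set as complete cell-killing and DMSO as no toxicity.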
TGFb inhibitor: blocks TGF-b signaling; Potency, µM (top dose mostly 46.1 µM), inactives show at the top dose activity, negative = inhibition, hits mostly inhibitors; AID 588855; HepG2 CAGA-GFP TGF-b/SMAD3 reporter, GFP fluorescence, 18 h; TGF-beta stimulated, 500 pg/mL final; actives 1.2% (n = 410,000); also: potency is read from the fitted curve at half-maximal effect; % is scaled to controls: 0 for no effect and ±100 for the full control effect; nearly all actives have a fitted effect of over 65% in size
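HEPG2 CAGA-GFP cells (1000/well, DMEM with 1% FBS) were pre-incubated 2 h at 37 degrees C, given compound by pin tool, then stimulated with TGF-beta at 500 pg/mL final for 18 h before per-cell GFP fluorescence imaging.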
IL1B secr inh: inflammasome signaling inhibition, IL-1 beta readout; THP-1 LPS/ATP IL-1B secretion, AlphaLISA, 16 h; active compounds read low; activity change, % at 57.5 µM; actives 4.7% (n = 360,000); AID 743279; in the data active = activity change below about -50%; inconclusive = mostly about -30% to -49%; also: % is scaled to controls: 0 for no effect and ±100 for the full control effect
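Secreted IL-1B measured by AlphaLISA bead assay after 16 h compound exposure of THP-1 cells; compounds (final up to 57.5 uM) added 1 h before LPS (250 ng/mL) and ATP (1.25 mM) stimulation; lower signal means less secretion.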
TDP1 cell CPT: growth inhibition of DT40 Tdp1-/-;hTDP1 cells with camptothecin (screen for TDP1 inhibitors). chicken DT40 Tdp1-/-;hTDP1 cells + 20 nM CPT, ATP luminescence, 48 h. Potency, µM (top dose mostly 46.2 µM), for inactives: at the top dose activity change, negative = growth inhibition, actives largely listed as inhibitors. actives 12% (n = 420,000). AID 686979; also: potency is read from the fitted curve at half-maximal effect; % is scaled to controls: 0 for no effect and ±100 for the full control effect; nearly all actives have a fitted effect of over 55% in size
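Chicken DT40 Tdp1-/- cells complemented with human TDP1, 400 cells/well, exposed to compounds plus 20 nM camptothecin for at least 48 h at 37 C; viability read as ATP content by CellTiter-Glo luminescence.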
* hit, by the source's call; ? = inconclusive; . = no result shown. Unless noted, calls follow the shape of the dose curve; as a rule, active = well fitted curve in the direction sought with a large enough effect; inconclusive = small, poorly fitted or top-dose-only effect, or another doubt; inactive = no such curve, though single readings can be large; an effect the other way counts as inactive or inconclusive.

SMILES	S-ASM inh	DT40 TDP1 no CPT	HepG2 viability	TGFb inhibitor	IL1B secr inh	TDP1 cell CPT
COc1ccc(C(=O)N(c2c(C)cccc2C)C(COC(C)=O)COC(C)=O)cc1	.	?	.	.	21	?
COc1ccc(C(C)=O)cc1CSc1nc(Nc2ccc(F)c(F)c2)c2ccccc2n1	.	23µM*	-6%	0%	.	?
CCCCCC(=O)N/N=C(\C)c1ccccn1	7%	5.8µM*	-6%	-29%	47	5.8µM*
CN(C)C(=O)/C=C\c1cn(-c2ccccc2)nc1-c1ccc2c(c1)OCCO2	3%	?	-14%	-1%	?	?
NC(=O)C1CCN(C(=O)COc2ccc(S(=O)(=O)NC3CCCC3)cc2)CC1	5%	-5%	-5%	0%	-2	10%
COc1cccc(CN2CCN(C(=S)NCc3ccc(Cl)cc3)CC2)c1	-2%	21µM*	-24%	?	-27	?
CC(C)=CCC/C(C)=C/CNC(=O)CC1C[C@H](C(=O)N2CCCCC2)[C@@]2(C)c3[nH]c4ccccc4c3CCN2C1=O (some centres not stated)	3%	13µM*	-21%	2%	62	21µM*
O=C(c1cccs1)c1cn(CCOc2ccc(F)cc2)c2ccccc12	.	21µM*	-18%	?	.	16µM*
CCCc1cc(=O)oc2cc(C)cc(OCC(=O)Nc3ccc(CN4CCOCC4)cc3)c12	-3%	5.8µM*	1%	5%	0	18µM*
COCCCNC(=O)C[C@H]1C[C@H](C(=O)N2CCOCC2)[C@@]2(CCC3CCCC3)c3[nH]c4cc(CCC(=O)N(C)C)ccc4c3CCN2C1=O	-2%	-8%	5%	7%	18	0%
CCOc1ccc(NC(=O)C2CCN(C(=O)N3CC(C)Oc4ccc(Cl)cc43)CC2)cc1 (configuration not stated)	.	15µM*	-21%	?	.	23µM*
O=C(NCc1ccc2c(c1)OCO2)c1ccc(CS(=O)(=O)c2ccc(Br)cc2)o1	-1%	?	-14%	-13%	11	?
CCCS(=O)(=O)NC(=O)C1(C)CCCN(C(=O)c2ccccc2)C1 (configuration not stated)	.	-7%	0%	4%	6	-3%
COc1cc(OC)c(OC)cc1CN1CCc2nc(Nc3ccc4c(c3)OCCO4)ncc2C1	.	?	-12%	-21%	.	16µM*
Cn1c(SCc2nc(-c3ccc(Cl)cc3)no2)nnc1-c1cccs1	0%	16µM*	-6%	10%	?	?
CC(Sc1nc(-c2ccccc2)cc(C(F)(F)F)n1)C(=O)O (configuration not stated)	4%	-1%	-53%	-18%	39	?
NCc1csc(NC(=O)Nc2cccc(Cl)c2)n1	.	?	-1%	-17%	0	?
Cc1ccc(C(=O)C2=C(O)C(=O)N(CC3CCCO3)C2c2ccccc2F)o1 (configuration not stated)	-5%	?	13%	17%	9	0%
Cc1cc(C)c(C)c(S(=O)(=O)N2CCN(C(=O)c3ccncc3)CC2)c1C	-1%	7%	10%	12%	1	?
O=c1[nH]c(=O)n(-c2ccccc2)c2c1C(C(F)(F)F)(C(F)(F)F)N=C(CCC1CCCCC1)N2	-5%	18µM*	-19%	-5%	21	?
CN(Cc1ccccc1)Cc1nc2c(c(=O)n(C)c(=O)n2C)n1CCCc1ccccc1	-3%	16µM*	-6%	2%	-24	18µM*
O=[N+]([O-])c1cccc(/C=N\N=C2c3ccccc3-c3ccccc32)c1O	-10%	16µM*	-17%	26%	0	?
CCC(C)c1ccc(NC(=S)NCc2cccnc2)cc1 (configuration not stated)	0%	7.3µM*	3%	-8%	0	?
COc1ccc(F)cc1-c1cc(NC(C)=O)c2ncc(-c3cc(OC)c(OC)c(OC)c3)n2c1	.	2.9µM*	-10%	-6%	39	3.7µM*
O=C(Nc1ccccc1F)c1csc(COCCO)n1	.	4%	0%	-7%	-2	-21%
SMILES	S-ASM inh	DT40 TDP1 no CPT	HepG2 viability	TGFb inhibitor	IL1B secr inh	TDP1 cell CPT
N#Cc1ccc(OCC(=O)Nc2nc(-c3cccnc3)cs2)cc1	2%	-4%	-38%	-1%	53	-4%
COc1ccc(-c2noc(-c3ccc(N4CCC(C)CC4)c([N+](=O)[O-])c3)n2)cc1OC	.	-15%	-6%	4%	.	-20%
COc1c2c(cc(O)c1C(C)=O)OC(C)(C)C=C2	2%	-12%	6%	-7%	-13	-8%
Nc1ccc(N2CCN(c3ccc(Cl)c(Cl)c3)CC2)cc1	-9%	9.2µM*	4%	-5%	-6	12µM*
Cc1ccc(Cl)cc1N1CCN(S(=O)(=O)c2cn(C)c(C)n2)CC1	.	?	-21%	-4%	.	-20%
CN(C)c1ccc(-c2nc(Nc3ccncc3)c3ccccc3n2)cc1	.	5.8µM*	.	.	.	9.2µM*
O=C(Nc1cccc(S(=O)(=O)NC2=NCCC2)c1)c1cc(F)c(F)c(F)c1F	0%	-15%	-13%	?	-5	-2%
COc1ccc(-n2c(=O)c3ccccc3n(Cc3ccccc3C)c2=O)c(OC)c1	.	?	-3%	-33%	.	21µM*
CCCCC(=O)NC(=S)Nc1cccc(Cl)c1N1CCCCC1	-16%	?	-20%	?	?	?
Cc1ccc(Cn2c(CO)cnc2SCc2ccc(F)cc2)cc1	.	16µM*	-41%	-16%	.	10µM*
O=C(Nc1ccccc1)c1ccc(Nc2c([N+](=O)[O-])cc([N+](=O)[O-])c3ccccc23)cc1	-26%	10µM*	-3%	0%	7	7.3µM*
O=C(Nc1cccc(OC(=O)c2cccnc2)c1)c1cccnc1	-4%	10µM*	2%	-2%	8	10µM*
Cc1ccc(CN2C(=O)CCC2(C)c2nnnn2-c2c(C)cccc2C)cc1 (configuration not stated)	.	16µM*	.	.	15	18µM*
Cc1c(C(=O)NCc2cccc(C(F)(F)F)c2)sc(=O)n1Cc1ccccc1F	.	26µM*	-17%	?	-3	?
COc1ccc(/C=N/n2cnn(Cc3ccccc3Cl)c2=S)cc1OC	-8%	?	0%	-1%	-55*	?
O=C(Nc1ccc2c(c1)OCO2)c1cccc2c1C(=O)N(C1CCCCC1)C2	4%	7%	0%	20%	10	6%

Screens: PubChem BioAssay, National Center for Advancing Translational Sciences (NCATS)
